{"source": "PubChem BioAssay (NCI)", "experiment_in_all_cases": "NCI-60 one-dose screen, 48 h (100 = growth as untreated, 0 = no growth, -100 = all killed)", "conditions_in_all_cases": "10 µM unless noted", "key": {"[1]": {"system": "SR leukemia"}, "[2]": {"system": "RPMI-8226 leukemia"}, "[3]": {"system": "OVCAR-8 ovarian"}, "[4]": {"system": "OVCAR-5 ovarian"}, "[5]": {"system": "SK-OV-3 ovarian"}, "[6]": {"system": "IGROV1 ovarian"}, "[7]": {"system": "OVCAR-3 ovarian"}, "[8]": {"system": "HS 578T breast"}, "[9]": {"system": "NCI/ADR-RES ovarian"}}, "note": "About 83,000 compounds went through this panel and 20% of them were active in at least one assay; those are over-represented in the sample as a whole.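 Compound tested at a single concentration for 48 hours in 96-well plates; a percent growth value below 10 was scored as active.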 Calls of active or inactive are those of the source."}
{"smiles": "Oc1ccccc1/C=N\\NC(=S)Nc1ccc(F)cc1", "values": [{"measurement": "growth", "setting": "[1]", "result": "11.5% (inactive)"}, {"measurement": "growth", "setting": "[2]", "result": "41.1% (inactive)"}, {"measurement": "growth", "setting": "[3]", "result": "21.9% (inactive)"}, {"measurement": "growth", "setting": "[4]", "result": "55% (inactive)"}, {"measurement": "growth", "setting": "[5]", "result": "33.8% (inactive)"}, {"measurement": "growth", "setting": "[6]", "result": "20% (inactive)"}, {"measurement": "growth", "setting": "[7]", "result": "34.4% (inactive)"}, {"measurement": "growth", "setting": "[8]", "result": "32.5% (inactive)"}, {"measurement": "growth", "setting": "[9]", "result": "-2.4% (active)"}]}
{"smiles": "Brc1ccc2[nH]cc(-c3nc(-c4c[nH]c5ncccc45)cs3)c2c1", "values": [{"measurement": "growth", "setting": "[1]", "result": "9.23% (active)"}, {"measurement": "growth", "setting": "[2]", "result": "39.9% (inactive)"}, {"measurement": "growth", "setting": "[3]", "result": "46.3% (inactive)"}, {"measurement": "growth", "setting": "[4]", "result": "63.7% (inactive)"}, {"measurement": "growth", "setting": "[5]", "result": "55% (inactive)"}, {"measurement": "growth", "setting": "[6]", "result": "23.1% (inactive)"}, {"measurement": "growth", "setting": "[7]", "result": "52.4% (inactive)"}, {"measurement": "growth", "setting": "[8]", "result": "71.8% (inactive)"}, {"measurement": "growth", "setting": "[9]", "result": "32.7% (inactive)"}]}
{"smiles": "O=C(c1ccccc1)C(CN1CCOCC1)c1ccccc1", "note": "(stereo unspecified)", "values": [{"measurement": "growth", "setting": "[1]", "result": "-0.205% (active)"}, {"measurement": "growth", "setting": "[2]", "result": "-8.68% (active)"}, {"measurement": "growth", "setting": "[3]", "result": "14.2% (inactive)"}, {"measurement": "growth", "setting": "[4]", "result": "116% (inactive)"}, {"measurement": "growth", "setting": "[5]", "result": "91.6% (inactive)"}, {"measurement": "growth", "setting": "[6]", "result": "7.53% (active)"}, {"measurement": "growth", "setting": "[7]", "result": "-10.7% (active)"}, {"measurement": "growth", "setting": "[8]", "result": "59.8% (inactive)"}, {"measurement": "growth", "setting": "[9]", "result": "18.8% (inactive)"}]}
{"smiles": "COc1cc2[nH]c(C(=O)c3cc(OC)c(OC)c(OC)c3)c(N)c2cc1C#CC1CC1", "values": [{"measurement": "growth", "setting": "[1]", "result": "13.4% (inactive)"}, {"measurement": "growth", "setting": "[2]", "result": "47.6% (inactive)"}, {"measurement": "growth", "setting": "[3]", "result": "55.7% (inactive)"}, {"measurement": "growth", "setting": "[4]", "result": "38.4% (inactive)"}, {"measurement": "growth", "setting": "[5]", "result": "32.4% (inactive)"}, {"measurement": "growth", "setting": "[6]", "result": "42.1% (inactive)"}, {"measurement": "growth", "setting": "[7]", "result": "2.8% (active)"}, {"measurement": "growth", "setting": "[8]", "result": "-1.8% (active)"}, {"measurement": "growth", "setting": "[9]", "result": "27.7% (inactive)"}]}
{"smiles": "Cn1cc(-c2nc(-c3c[nH]c4ncccc34)cs2)c2ccccc21", "values": [{"measurement": "growth", "setting": "[1]", "result": "40% (inactive)"}, {"measurement": "growth", "setting": "[2]", "result": "64% (inactive)"}, {"measurement": "growth", "setting": "[3]", "result": "101% (inactive)"}, {"measurement": "growth", "setting": "[4]", "result": "49.1% (inactive)"}, {"measurement": "growth", "setting": "[5]", "result": "95.5% (inactive)"}, {"measurement": "growth", "setting": "[6]", "result": "51% (inactive)"}, {"measurement": "growth", "setting": "[7]", "result": "77.7% (inactive)"}, {"measurement": "growth", "setting": "[8]", "result": "103% (inactive)"}, {"measurement": "growth", "setting": "[9]", "result": "74.4% (inactive)"}]}
{"smiles": "O=C(/C=C/c1cccc(O)c1)c1ccccc1O", "values": [{"measurement": "growth", "setting": "[1]", "result": "36% (inactive)"}, {"measurement": "growth", "setting": "[2]", "result": "28% (inactive)"}, {"measurement": "growth", "setting": "[3]", "result": "92.9% (inactive)"}, {"measurement": "growth", "setting": "[4]", "result": "99.4% (inactive)"}, {"measurement": "growth", "setting": "[5]", "result": "107% (inactive)"}, {"measurement": "growth", "setting": "[6]", "result": "66.7% (inactive)"}, {"measurement": "growth", "setting": "[7]", "result": "93.5% (inactive)"}, {"measurement": "growth", "setting": "[8]", "result": "86.9% (inactive)"}, {"measurement": "growth", "setting": "[9]", "result": "86.6% (inactive)"}]}
{"smiles": "C/C(=N\\NC(=O)C(C)SC(C)C(=O)N/N=C(\\C)c1cccnc1)c1cccnc1", "note": "(stereo unspecified)", "values": [{"measurement": "growth", "setting": "[1]", "result": "79.6% (inactive)"}, {"measurement": "growth", "setting": "[2]", "result": "101% (inactive)"}, {"measurement": "growth", "setting": "[3]", "result": "109% (inactive)"}, {"measurement": "growth", "setting": "[4]", "result": "110% (inactive)"}, {"measurement": "growth", "setting": "[5]", "result": "109% (inactive)"}, {"measurement": "growth", "setting": "[6]", "result": "102% (inactive)"}, {"measurement": "growth", "setting": "[7]", "result": "114% (inactive)"}, {"measurement": "growth", "setting": "[8]", "result": "101% (inactive)"}, {"measurement": "growth", "setting": "[9]", "result": "108% (inactive)"}]}
{"smiles": "COc1ccc(/C=C/C(=O)c2ccc([N+](=O)[O-])cc2)cc1", "values": [{"measurement": "growth", "setting": "[1]", "result": "85.4% (inactive)"}, {"measurement": "growth", "setting": "[2]", "result": "78.9% (inactive)"}, {"measurement": "growth", "setting": "[3]", "result": "105% (inactive)"}, {"measurement": "growth", "setting": "[4]", "result": "111% (inactive)"}, {"measurement": "growth", "setting": "[5]", "result": "103% (inactive)"}, {"measurement": "growth", "setting": "[6]", "result": "105% (inactive)"}, {"measurement": "growth", "setting": "[7]", "result": "113% (inactive)"}, {"measurement": "growth", "setting": "[8]", "result": "106% (inactive)"}, {"measurement": "growth", "setting": "[9]", "result": "106% (inactive)"}]}
{"smiles": "Cc1ccc(Nc2c(C(N)=O)cnc3ccc(S(=O)(=O)Nc4cc(C)on4)cc23)cc1", "values": [{"measurement": "growth", "setting": "[1]", "result": "101% (inactive)"}, {"measurement": "growth", "setting": "[2]", "result": "103% (inactive)"}, {"measurement": "growth", "setting": "[3]", "result": "97.9% (inactive)"}, {"measurement": "growth", "setting": "[4]", "result": "99.5% (inactive)"}, {"measurement": "growth", "setting": "[5]", "result": "107% (inactive)"}, {"measurement": "growth", "setting": "[6]", "result": "101% (inactive)"}, {"measurement": "growth", "setting": "[7]", "result": "103% (inactive)"}, {"measurement": "growth", "setting": "[8]", "result": "104% (inactive)"}, {"measurement": "growth", "setting": "[9]", "result": "101% (inactive)"}]}
{"smiles": "Cn1cc(-c2nc(-c3cn(C)c4ncccc34)cs2)c2cc(F)ccc21", "values": [{"measurement": "growth", "setting": "[1]", "result": "22.4% (inactive)"}, {"measurement": "growth", "setting": "[2]", "result": "38% (inactive)"}, {"measurement": "growth", "setting": "[3]", "result": "54.6% (inactive)"}, {"measurement": "growth", "setting": "[4]", "result": "56.3% (inactive)"}, {"measurement": "growth", "setting": "[5]", "result": "57.4% (inactive)"}, {"measurement": "growth", "setting": "[6]", "result": "44.2% (inactive)"}, {"measurement": "growth", "setting": "[7]", "result": "1.46% (active)"}, {"measurement": "growth", "setting": "[8]", "result": "76.4% (inactive)"}, {"measurement": "growth", "setting": "[9]", "result": "10.8% (inactive)"}]}
{"smiles": "CC(C)=CCC/C(C)=C/CC/C(C)=C/CC/C(C)=C/CSC[C@H](NC(=O)CCCCCN1CCN(C)CC1)C(=O)NC1CCCCC1", "values": [{"measurement": "growth", "setting": "[1]", "result": "2.5% (active)"}, {"measurement": "growth", "setting": "[2]", "result": "63.4% (inactive)"}, {"measurement": "growth", "setting": "[3]", "result": "90.3% (inactive)"}, {"measurement": "growth", "setting": "[4]", "result": "85% (inactive)"}, {"measurement": "growth", "setting": "[5]", "result": "96.5% (inactive)"}, {"measurement": "growth", "setting": "[6]", "result": "80.6% (inactive)"}, {"measurement": "growth", "setting": "[7]", "result": "91.1% (inactive)"}, {"measurement": "growth", "setting": "[8]", "result": "95.7% (inactive)"}]}
{"smiles": "COc1ccc(C(=O)c2cc(OC)c(OC)c(OC)c2)cc1/C=C/C(=O)c1cc(OC)c(OC)c(OC)c1", "values": [{"measurement": "growth", "setting": "[1]", "result": "43.2% (inactive)"}, {"measurement": "growth", "setting": "[2]", "result": "67% (inactive)"}, {"measurement": "growth", "setting": "[3]", "result": "86.7% (inactive)"}, {"measurement": "growth", "setting": "[4]", "result": "88.7% (inactive)"}, {"measurement": "growth", "setting": "[5]", "result": "105% (inactive)"}, {"measurement": "growth", "setting": "[6]", "result": "95.9% (inactive)"}, {"measurement": "growth", "setting": "[7]", "result": "99.3% (inactive)"}, {"measurement": "growth", "setting": "[8]", "result": "82.4% (inactive)"}, {"measurement": "growth", "setting": "[9]", "result": "81.1% (inactive)"}]}
{"smiles": "Cn1cc(-c2csc(-c3c[nH]c4ccccc34)n2)c2cccnc21", "values": [{"measurement": "growth", "setting": "[1]", "result": "27.4% (inactive)"}, {"measurement": "growth", "setting": "[2]", "result": "21.3% (inactive)"}, {"measurement": "growth", "setting": "[3]", "result": "39.2% (inactive)"}, {"measurement": "growth", "setting": "[4]", "result": "54% (inactive)"}, {"measurement": "growth", "setting": "[5]", "result": "28.9% (inactive)"}, {"measurement": "growth", "setting": "[6]", "result": "42% (inactive)"}, {"measurement": "growth", "setting": "[7]", "result": "-14.9% (active)"}, {"measurement": "growth", "setting": "[8]", "result": "60.5% (inactive)"}, {"measurement": "growth", "setting": "[9]", "result": "0.975% (active)"}]}
